TWEAK-Fn14 inh: inhibitors of TWEAK-Fn14 signaling, primary screen, luciferase reporter cells, uHTS | TWEAK-stimulated Fn14 reporter cells, luciferase luminescence, 8 h | inhibition, % at 10 µM | 360,000 compounds, 2% hits; in the data active means inhibition above about 50%
TROY NFkB inh: inhibitors of TROY-driven NF-kB signaling, primary screen, Q293 LMP1-TROYcd cells, NF-kB luciferase, uHTS; Q293 LMP1-TROYcd NF-kB luciferase reporter, 4 h; inhibition, % at 10 µM; 360,000 compounds, 0.98% hits;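 active means compounds whose plate-normalised and pattern-corrected inhibition of the luciferase reporter signal at the single screening dose is 50% or more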
LGR2 antag: inhibitors of bursicon-induced LGR2 CRE-luciferase signal, primary screen, cell-based, HEK293, CRE-luciferase reporter, bursicon stimulation. 380,000 compounds, 0.35% hits. inhibition, % at 9.99 µM. AID 720647, 2013. bursicon-stimulated, 4 h. Drosophila bursicon receptor LGR2 (rickets);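 active means drop in luminescence signal, shown as inhibition above about 50% in the replicate tests, limit read from the data, passing the limit was not always enough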;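 further: agonist challenge used bursicon conditioned medium at about half maximal strength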
EBV LMP1 NFkB: EBV LMP1-driven NF-kappaB luciferase reporter inhibitors, primary screen, cell-based, luminescence, single point | LMP1-induced NF-kappaB luciferase reporter cells | inhibition, % at 12.5 µM | 350,000 compounds, 0.69% hits | AID 504558, 2011; in the data active means inhibition above about 41%
EWS-Fli block: EWS/Fli-driven NR0B1 reporter inhibitors, primary screen, A673 cells, NR0B1 luciferase, luminescence, MLPCN library; inhibition, % at 12.6 µM; AID 651661, 2012; 350,000 compounds, 0.67% hits; viability-normalised;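 active means mean inhibition of at least 50% after viability correction, with every replicate also passing that limit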;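 further: firefly luciferase signal divided by Alamar Blue viability fluorescence both relative to DMSO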
PAX8 reporter: inhibitors of PAX8-driven TPO luciferase reporter, primary screen, RMG-I cells, single concentration; inhibition, % at 12.6 µM; SteadyGlo, 24 h; 360,000 compounds, 1.2% hits;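 active means mean replicate inhibition at least 60% with every replicate also reaching 60%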;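 further: luciferase light reporting Pax8 driven TPO promoter activity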
Numbers stand for hits. The list is not random: actives were taken first. Their share in the collection is about 3.1%.

For CC(=O)c1cc2ccc(O)cc2oc1=O the results were TWEAK-Fn14 inh inactive, TROY NFkB inh inactive, LGR2 antag inactive, EBV LMP1 NFkB inactive, EWS-Fli block inactive and PAX8 reporter inactive.
Screening COc1ccc2oc(C)c(C(=O)c3ccc([N+](=O)[O-])cc3)c2c1 returned TWEAK-Fn14 inh inactive, TROY NFkB inh inactive, LGR2 antag inactive, EBV LMP1 NFkB inactive, EWS-Fli block inactive and PAX8 reporter 93.
CCOC(=O)c1cnc(-n2nc(C)cc2C)nc1NNc1nc(-c2ccccc2)cc(-c2ccccc2)n1 was read as TWEAK-Fn14 inh inactive, TROY NFkB inh inactive and EBV LMP1 NFkB 75.5.
For Cc1ccc2c(c1)C1CN(C)CCC1N2C(=O)c1cccc(S(=O)(=O)N(C)C)c1 (stereo not drawn) the results were TWEAK-Fn14 inh inactive, TROY NFkB inh 66.9, LGR2 antag inactive, EBV LMP1 NFkB inactive, EWS-Fli block inactive and PAX8 reporter inactive.
Screening O=C(N/N=C/c1cccnc1)c1cccc(Br)c1 returned TWEAK-Fn14 inh inactive, TROY NFkB inh inactive, LGR2 antag inactive, EBV LMP1 NFkB inactive, EWS-Fli block inactive and PAX8 reporter inactive.
For COc1ccc([Si](C)(C)[C@@H]2[C@@H](CCn3cc(CCO)nn3)O[C@]3(C(=O)N(Cc4cccc(N5CCOC5=O)c4)c4ccccc43)[C@H]2C)cc1 the results were EWS-Fli block inactive and PAX8 reporter 100.2.
O=C(C[C@@H]1CC[C@H]2[C@@H](COC[C@@H](O)CN2Cc2cc(F)ccc2F)O1)NCc1ccccc1 was read as LGR2 antag inactive, EWS-Fli block inactive and PAX8 reporter inactive.
`N=C1SCC(=O)N1c1ncc(Cc2cccc(Cl)c2)s1` gave TWEAK-Fn14 inh 102, TROY NFkB inh 67, LGR2 antag inactive, EBV LMP1 NFkB inactive, EWS-Fli block inactive and PAX8 reporter inactive.
Screening Fc1cccc(-c2ccc(C3[C@@H]4CN(Cc5cccnc5)C[C@H]3N4)cc2)c1 (stereo partly drawn) returned LGR2 antag inactive, EWS-Fli block inactive and PAX8 reporter inactive.
O=C(Nc1cc(F)ccc1F)N1CC(=O)N2[C@H](C1)[C@H](c1ccc(-c3ccccc3)cc1)[C@@H]2CO was read as LGR2 antag inactive, EWS-Fli block inactive and PAX8 reporter inactive.
For Cc1ccc(NC(=O)c2cccc(Oc3ccc([N+](=O)[O-])cc3)c2)c(C(=O)O)c1 the results were TWEAK-Fn14 inh inactive, TROY NFkB inh inactive, LGR2 antag inactive, EBV LMP1 NFkB inactive, EWS-Fli block inactive and PAX8 reporter inactive.
`CC(C)(C)OC(=O)CC(S(=O)(=O)c1ccccc1)S(=O)(=O)c1ccccc1` gave TWEAK-Fn14 inh inactive, TROY NFkB inh inactive, LGR2 antag inactive, EBV LMP1 NFkB inactive, EWS-Fli block inactive and PAX8 reporter 85.9.
Cc1ccc(-n2ncc3c(N4CCCC4)ncnc32)c(C)c1 was read as TWEAK-Fn14 inh inactive, TROY NFkB inh inactive, EBV LMP1 NFkB inactive and PAX8 reporter inactive.
COc1ccc(C(=O)Nc2sc3c(c2C#N)CCN(C(C)=O)C3)cc1 was read as TWEAK-Fn14 inh inactive, TROY NFkB inh inactive, LGR2 antag inactive, EBV LMP1 NFkB inactive, EWS-Fli block inactive and PAX8 reporter inactive.
Cc1ccc(C2C(C#N)=C(N)Oc3cc(N)ccc32)cc1 (stereo not drawn) was read as TWEAK-Fn14 inh inactive, TROY NFkB inh inactive, LGR2 antag inactive, EBV LMP1 NFkB inactive, EWS-Fli block inactive and PAX8 reporter inactive.
Screening COc1ccccc1CNc1ccc2c(c1)CCC2 returned TWEAK-Fn14 inh 66, TROY NFkB inh inactive, LGR2 antag inactive, EBV LMP1 NFkB inactive, EWS-Fli block inactive and PAX8 reporter inactive.
For COc1cc(-c2cc(NC=O)c3ncc(-c4ccc(C(C)=O)cc4)n3c2)cc(OC)c1OC the results were TWEAK-Fn14 inh inactive, TROY NFkB inh inactive, LGR2 antag inactive, EWS-Fli block inactive and PAX8 reporter inactive.
CC(=O)N1[C@H](CO)[C@@H](c2ccccc2)[C@H]1CN(C(=O)c1ccccc1)C(C)C was read as LGR2 antag inactive, EWS-Fli block inactive and PAX8 reporter inactive.

Assay outcomes (PubChem BioAssay)
